# Records with an inconclusive call do not appear. Calls of active or inactive are those of the source. Rule for the calls, unless noted: active = hit-call score of the fitted dose curve at least 0.9, where 1 is the maximum; inconclusive = response in the unintended direction; inactive = score below 0.9.
# Columns and labels:
# [1] = biological target: Nuclear receptor subfamily 1 group I member 2 (Homo sapiens) (UniProt O75469); assay: NVS_NR_hPXR: NovaScreen (NVS) Nuclear Receptor Binding Assay for human Pregnane X Receptor (PXR) (AID 2283365);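 note: a drop in FRET signal versus DMSO baseline means the compound binds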
# Nuclear receptor subfamily 1 group I member 2 (Homo sapiens), sequence (O75469 whole entry, looked up): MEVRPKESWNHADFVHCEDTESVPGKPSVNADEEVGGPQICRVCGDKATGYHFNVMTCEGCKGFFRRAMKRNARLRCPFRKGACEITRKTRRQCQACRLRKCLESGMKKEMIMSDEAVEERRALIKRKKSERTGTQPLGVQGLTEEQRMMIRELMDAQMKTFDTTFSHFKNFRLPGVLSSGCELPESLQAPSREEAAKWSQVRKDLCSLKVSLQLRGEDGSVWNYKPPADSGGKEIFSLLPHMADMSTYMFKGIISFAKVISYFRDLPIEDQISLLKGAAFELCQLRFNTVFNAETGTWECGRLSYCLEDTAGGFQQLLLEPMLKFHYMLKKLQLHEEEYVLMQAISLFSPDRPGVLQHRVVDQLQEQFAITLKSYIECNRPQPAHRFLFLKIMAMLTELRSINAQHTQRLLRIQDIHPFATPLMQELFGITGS
# In short: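 Cell-free TR-FRET binding assay with extracted human PXR protein, read 2 h after dosing. Primary screen run in duplicate at 25 uM, actives followed in concentration series; loss of signal fitted against DMSO baseline.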
# [2] = biological target: Peroxisome proliferator-activated receptor gamma (Homo sapiens) (UniProt P37231); assay: NVS_NR_hPPARg: NovaScreen (NVS) Nuclear Receptor Binding Assay for human Peroxisome Proliferator-activated Receptor gamma (PPARg) (AID 2283370)
# Peroxisome proliferator-activated receptor gamma (Homo sapiens), sequence (P37231 whole entry, looked up, the tested form may be a part): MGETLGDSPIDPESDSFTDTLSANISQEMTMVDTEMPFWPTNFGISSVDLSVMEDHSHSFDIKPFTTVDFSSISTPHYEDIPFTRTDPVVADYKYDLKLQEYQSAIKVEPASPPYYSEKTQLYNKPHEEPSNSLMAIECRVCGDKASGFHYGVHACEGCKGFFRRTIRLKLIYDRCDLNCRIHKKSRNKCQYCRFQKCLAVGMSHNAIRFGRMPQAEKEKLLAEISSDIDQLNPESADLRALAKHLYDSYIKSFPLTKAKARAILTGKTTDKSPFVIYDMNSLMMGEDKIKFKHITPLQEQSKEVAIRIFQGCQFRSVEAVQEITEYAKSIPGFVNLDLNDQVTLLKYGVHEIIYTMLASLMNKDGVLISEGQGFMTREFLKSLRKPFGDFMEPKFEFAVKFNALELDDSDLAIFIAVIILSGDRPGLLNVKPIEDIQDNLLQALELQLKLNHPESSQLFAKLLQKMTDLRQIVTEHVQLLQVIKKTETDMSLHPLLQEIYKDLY
# In short: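 Cell-free fluorescence polarization binding to human PPARg protein, read 2 h after dosing. Primary screen in duplicate at 25 uM, actives followed in concentration series; loss of signal relative to DMSO scored.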
# [3] = biological target: Estrogen receptor beta (Homo sapiens) (UniProt Q92731); assay: OT_ER_ERbERb_1440: Odyssey Thera (OT) 24-hour HEK293T Protein-Complementation Assay for Estrogen Receptor-beta/-beta Homodimer (AID 2283380);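 note: fluorescence gain from ER beta LBD homodimer complementation read by laser scanning cytometry; scored as signal increase over DMSO baseline for both agonists and antagonists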
# In short: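 HEK293T cells stably expressing human ER-beta LBD (aa 310-547) PCA homodimer pair, dosed 24 h; formaldehyde-fixed, Draq5-stained. Readout: increase in nuclear (agonist) or nuclear plus cytoplasmic (antagonist) fluorescence intensity versus DMSO, gain-of-signal fitting.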
# [4] = biological target: Estrogen receptor (Homo sapiens) (UniProt P03372); assay: OT_ERa_GFPERaERE_0480: Odyssey Thera (OT) 8-hour HeLa Transcription Induction Assay for Estrogen Receptor (AID 2283381; active = hit-call score of the fitted dose curve at least 0.9, where 1 is the maximum; inactive = score below 0.9)
# In short: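 HeLa cells dosed with compound and imaged by fluorescence microscopy at 8 h; GFP induction from an ERE reporter quantified by high-content image analysis and fitted as gain of signal against DMSO baseline.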
# [5] = biological target: Estrogen receptor (Homo sapiens) (UniProt P03372); assay: OT_ERa_GFPERaERE_0120: Odyssey Thera (OT) 2-hour HeLa Transcription Induction Assay for Estrogen Receptor (AID 2283382)
# In short: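 HeLa cells were dosed with test chemical and read 2 hours later for GFP-ERα/ERE-linked fluorescent protein induction by fluorescence microscopy. Gain-of-signal was fitted relative to DMSO baseline, quantified by high content image analysis.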
# [6] = biological target: Bile acid receptor (Homo sapiens) (UniProt Q96RI1); assay: OT_FXR_FXRSRC1_0480: Odyssey Thera (OT) 8-hour HEK293T Protein-Complementation Assay for Farnesoid X receptor/SRC-1 Co-activator (AID 2283383)
# Bile acid receptor (Homo sapiens), sequence (Q96RI1 whole entry, looked up, the tested form may be a part): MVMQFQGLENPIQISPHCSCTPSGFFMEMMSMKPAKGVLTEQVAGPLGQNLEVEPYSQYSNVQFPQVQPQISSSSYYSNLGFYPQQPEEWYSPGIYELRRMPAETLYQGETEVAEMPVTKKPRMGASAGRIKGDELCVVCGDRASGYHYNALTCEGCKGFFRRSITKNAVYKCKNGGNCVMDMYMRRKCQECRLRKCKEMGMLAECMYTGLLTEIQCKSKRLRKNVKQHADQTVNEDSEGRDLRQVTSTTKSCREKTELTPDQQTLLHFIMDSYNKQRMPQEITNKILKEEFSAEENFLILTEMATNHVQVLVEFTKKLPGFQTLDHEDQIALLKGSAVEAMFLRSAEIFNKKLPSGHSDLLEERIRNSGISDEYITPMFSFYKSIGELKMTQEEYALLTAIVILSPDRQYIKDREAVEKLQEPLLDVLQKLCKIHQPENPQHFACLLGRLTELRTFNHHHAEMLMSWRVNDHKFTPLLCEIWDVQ
# In short: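 HEK293T cells expressing FXR and SRC-1 fused to reporter fragments were dosed with compound for 8 h; fluorescence from the reconstituted reporter marked co-activator recruitment. Gain of signal was fitted against the DMSO baseline.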
# [7] = biological target: Peroxisome proliferator-activated receptor gamma (Homo sapiens) (UniProt P37231); assay: OT_PPARg_PPARgSRC1_0480: Odyssey Thera (OT) 8-hour Protein-Complementation Assay for Peroxisome Proliferator-activated Receptor Gamma / SRC-1 Co-activator (AID 2283387)
# In short: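 HEK293T transiently transfected with PPARg and SRC-1 fused to Venus YFP fragments, compounds 8 h at 37C. Fixed, Draq5-stained cells imaged; nuclear/cytoplasmic 488 nm fluorescence ratio over at least 350 cells per image; gain fitted versus DMSO.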
# [8] = biological target: Peroxisome proliferator-activated receptor gamma (Homo sapiens) (UniProt P37231); assay: OT_PPARg_PPARgSRC1_1440: Odyssey Thera (OT) 24-hour Protein-Complementation Assay for Peroxisome Proliferator-activated Receptor Gamma/ SRC-1 Co-activator (AID 2283388)
# In short: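 HEK293T transiently transfected with PPARg/SRC-1 split-Venus YFP fusions 48 h before dosing, then treated 24 h at 37C. Fixed cells imaged; nuclear/cytoplasmic 488 nm fluorescence ratio, gain of signal versus DMSO.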
# [9] = biological target: Bile acid receptor (Homo sapiens) (UniProt Q96RI1); assay: OT_FXR_FXRSRC1_1440: Odyssey Thera (OT) 24-hour HEK293T Protein-Complementation Assay for Farnesoid X receptor/SRC-1 Co-activator (AID 2283384)
# In short: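 HEK293T cells were dosed with compound and read 24 h later by fluorescence intensity from protein-fragment complementation reporting FXR/SRC-1 co-activator interaction. Gain of signal was fitted relative to DMSO negative control as baseline.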
# [10] = biological target: Retinoic acid receptor RXR-alpha (Homo sapiens) (UniProt P19793); assay: OT_NURR1_NURR1RXRa_0480: Odyssey Thera (OT) 8-hour HEK293T Protein Complementation Assay for Nurr1/retinoid X receptor (RXR) (AID 2283385)
# Retinoic acid receptor RXR-alpha (Homo sapiens), sequence (P19793 whole entry, looked up, the tested form may be a part): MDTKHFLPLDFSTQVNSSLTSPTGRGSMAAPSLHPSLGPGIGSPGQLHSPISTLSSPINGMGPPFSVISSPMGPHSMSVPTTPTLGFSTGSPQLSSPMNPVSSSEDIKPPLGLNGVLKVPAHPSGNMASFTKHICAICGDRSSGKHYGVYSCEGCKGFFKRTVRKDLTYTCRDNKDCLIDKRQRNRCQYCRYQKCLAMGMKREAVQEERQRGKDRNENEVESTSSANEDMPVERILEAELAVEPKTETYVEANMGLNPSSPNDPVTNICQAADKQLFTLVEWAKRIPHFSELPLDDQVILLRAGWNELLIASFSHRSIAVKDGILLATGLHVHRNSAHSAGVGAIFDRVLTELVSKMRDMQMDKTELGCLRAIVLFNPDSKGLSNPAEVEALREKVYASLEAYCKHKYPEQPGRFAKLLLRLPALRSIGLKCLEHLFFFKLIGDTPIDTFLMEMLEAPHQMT
# In short: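 HEK293T cells expressing Nurr1 and RXRα fused to reporter fragments were dosed with compound for 8 hours. Complex formation was read as fluorescence intensity and analysed as gain of signal against DMSO as baseline.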
# [11] = biological target: Retinoic acid receptor RXR-alpha (Homo sapiens) (UniProt P19793); assay: OT_NURR1_NURR1RXRa_1440: Odyssey Thera (OT) 24-hour HEK293T Protein Complementation Assay for Nurr1/retinoid X receptor (RXR) (AID 2283386)
# In short: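 HEK293T cells were dosed with compound and read 24 h later by fluorescence intensity in a protein-fragment complementation format, where Nurr1–RXRα interaction reconstitutes a split reporter. Activity was fitted as gain of signal relative to DMSO baseline.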
# [12] = CEETOX_H295R_11DCORT: CeeTox H295R High-throughput Steroidogenesis Assay for 11-Deoxycortisol (11DCORT) (AID 2283432; active = hit-call score of the fitted dose curve at least 0.9, where 1 is the maximum; inactive = score below 0.9;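 for AC50: 11-deoxycortisol secreted into the medium measured by LC-MS/MS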); details: actives raise or lower the signal
# In short: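 H295R cells prestimulated 48 h with 10 uM forskolin, then exposed 48 h to chemical in 0.1% DMSO. 11-Deoxycortisol in medium quantified by HPLC-MS/MS after MTBE extraction; bidirectional fit versus DMSO. MTT viability read in same wells.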
# [13] = CEETOX_H295R_OHPREG: CeeTox H295R High-throughput Steroidogenesis Assay for OH-Pregnenolone (OHPREG) (AID 2283434; active = hit-call score of the fitted dose curve at least 0.9, where 1 is the maximum; inactive = score below 0.9); details: actives raise or lower the signal
# In short: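 Human adrenal H295R cells were prestimulated 48 h with 10 uM forskolin, then exposed 48 h to chemical in 0.1% DMSO. Medium 17alpha-hydroxypregnenolone was quantified by HPLC-MS/MS after MTBE extraction; bidirectional fitting versus DMSO baseline.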
# [14] = biological target: guinea pig Sigma Receptor, Non-selective Binding, SIGMAR1 (gene 100135589) (UniProt Q60492); assay: NVS_OR_gSIGMA_NonSelective: NovaScreen (NVS) Nuclear Receptor Binding Assay for guinea pig Sigma Receptor, Non-selective Binding (AID 2283367)
# guinea pig Sigma Receptor, Non-selective Binding, SIGMAR1 (gene 100135589), sequence (Q60492 whole entry, looked up): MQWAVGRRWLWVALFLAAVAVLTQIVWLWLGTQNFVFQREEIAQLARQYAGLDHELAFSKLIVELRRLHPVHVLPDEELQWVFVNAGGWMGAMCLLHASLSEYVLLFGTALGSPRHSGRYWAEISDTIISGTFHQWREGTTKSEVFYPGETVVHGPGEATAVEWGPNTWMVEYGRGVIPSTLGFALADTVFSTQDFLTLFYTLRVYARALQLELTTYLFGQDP
# In short: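 Guinea pig brain membranes, cell-free radioligand binding; read 1 h after dosing by filter-based scintillation counting. Loss of signal vs DMSO baseline taken as displacement. Primary screen single concentration 25 uM in duplicate; actives retested in concentration series.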
# [15] = tested on: guinea pig Dopamine Transporter (DAT), gene 100714898; assay: NVS_TR_gDAT: NovaScreen (NVS) Transporter Assay for guinea pig Dopamine Transporter (DAT) (AID 2283369);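 note: active compounds lower bound radioligand signal relative to DMSO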
# In short: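 Guinea pig striatal membranes, cell-free radioligand binding with filter-based scintillation counting, read 2 h after dosing. Loss of signal versus DMSO baseline; single-concentration primary (25 uM) then concentration-response up to 50 uM.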
# [16] = biological target: human Dopamine Transporter (DAT), SLC6A3 (gene 6531) (UniProt Q01959); assay: NVS_TR_hDAT: NovaScreen (NVS) Transporter Assay for human Dopamine Transporter (DAT) (AID 2283374);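 note: activity means loss of bound radioligand signal relative to DMSO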
# human Dopamine Transporter (DAT), SLC6A3 (gene 6531), sequence (Q01959 whole entry, looked up): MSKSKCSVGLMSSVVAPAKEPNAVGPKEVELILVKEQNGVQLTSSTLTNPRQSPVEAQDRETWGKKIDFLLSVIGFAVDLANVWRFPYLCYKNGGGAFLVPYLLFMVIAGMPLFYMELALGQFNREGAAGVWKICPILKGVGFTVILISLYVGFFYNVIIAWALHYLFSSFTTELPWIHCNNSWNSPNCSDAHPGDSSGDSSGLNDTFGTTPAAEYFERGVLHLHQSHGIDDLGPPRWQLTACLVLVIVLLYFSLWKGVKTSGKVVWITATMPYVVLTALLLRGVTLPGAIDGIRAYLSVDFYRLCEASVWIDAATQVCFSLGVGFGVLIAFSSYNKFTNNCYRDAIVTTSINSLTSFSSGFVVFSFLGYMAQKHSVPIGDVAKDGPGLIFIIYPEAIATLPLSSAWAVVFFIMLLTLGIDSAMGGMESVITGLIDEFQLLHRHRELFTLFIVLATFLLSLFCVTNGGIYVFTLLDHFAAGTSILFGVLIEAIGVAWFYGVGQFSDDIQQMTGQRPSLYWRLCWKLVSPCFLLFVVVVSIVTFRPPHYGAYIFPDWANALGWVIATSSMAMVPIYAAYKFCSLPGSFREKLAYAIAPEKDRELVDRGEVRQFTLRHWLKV
# In short: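 Cell-free radioligand binding to extracted human DAT protein, read 1 h after dosing by filter-based scintillation counting. Loss of specific binding scored against DMSO baseline; primary screen in duplicate at 25 uM, actives then run in concentration series.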
# [17] = biological target: Norway rat Vesicular Monoamine Transporter (VMAT2), neurotransmitter transporter, Slc18a2 (gene 25549) (UniProt Q01827); assay: NVS_TR_rVMAT2: NovaScreen (NVS) Transporter Assay for Norway rat Vesicular Monoamine Transporter (VMAT2), neurotransmitter transporter (AID 2283376);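 note: actives lower the bound radioligand signal below the DMSO level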
# In short: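 Rat forebrain tissue preparation used in a cell-free radioligand binding format; displacement read by filter-based scintillation counting 1 hour after dosing. Primary screen in duplicate at 25 uM, actives then run in concentration series; loss of signal versus DMSO baseline.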
# [18] = biological target: rat Androgen Receptor (AR), Ar (gene 24208) (UniProt P15207); assay: NVS_NR_rAR: NovaScreen (NVS) Nuclear Receptor Binding Assay for rat Androgen Receptor (AR) (AID 2283366)
# rat Androgen Receptor (AR), Ar (gene 24208), sequence (P15207 whole entry, looked up): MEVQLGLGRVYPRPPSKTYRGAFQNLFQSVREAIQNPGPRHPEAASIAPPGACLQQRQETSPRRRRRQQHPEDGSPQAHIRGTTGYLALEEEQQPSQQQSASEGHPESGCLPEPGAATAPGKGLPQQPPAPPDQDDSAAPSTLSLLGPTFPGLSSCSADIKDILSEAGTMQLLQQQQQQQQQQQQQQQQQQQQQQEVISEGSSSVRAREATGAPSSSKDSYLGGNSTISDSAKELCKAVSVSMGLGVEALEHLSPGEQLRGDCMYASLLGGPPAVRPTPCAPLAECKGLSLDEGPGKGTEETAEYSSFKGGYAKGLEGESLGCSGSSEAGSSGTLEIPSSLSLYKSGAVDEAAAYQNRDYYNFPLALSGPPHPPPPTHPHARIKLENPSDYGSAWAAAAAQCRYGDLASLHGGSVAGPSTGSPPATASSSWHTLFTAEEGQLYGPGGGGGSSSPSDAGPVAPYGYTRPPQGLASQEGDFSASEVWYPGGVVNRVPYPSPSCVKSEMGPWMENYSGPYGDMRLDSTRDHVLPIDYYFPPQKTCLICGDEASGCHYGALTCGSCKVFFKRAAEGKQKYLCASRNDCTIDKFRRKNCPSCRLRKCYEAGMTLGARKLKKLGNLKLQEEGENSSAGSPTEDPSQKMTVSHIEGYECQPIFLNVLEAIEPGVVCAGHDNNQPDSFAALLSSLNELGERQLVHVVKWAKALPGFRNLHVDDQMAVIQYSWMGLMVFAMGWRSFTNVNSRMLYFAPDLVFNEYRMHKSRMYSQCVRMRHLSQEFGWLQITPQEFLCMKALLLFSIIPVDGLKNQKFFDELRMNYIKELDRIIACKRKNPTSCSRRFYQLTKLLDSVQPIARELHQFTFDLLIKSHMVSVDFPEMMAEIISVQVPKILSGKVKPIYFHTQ
# In short: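 Cell-free radioligand binding on extracts of prostate from testosterone-pretreated rats, read by filter-based scintillation counting 18 h after dosing. Loss of bound signal fitted positively versus DMSO; primary screen in duplicate at 25 uM, actives followed up in concentration series.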
# [19] = biological target: human Norepinephrine Transporter (NET), SLC6A2 (gene 6530) (UniProt P23975); assay: NVS_TR_hNET: NovaScreen (NVS) Transporter Assay for human Norepinephrine Transporter (NET) (AID 2283377);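 note: cell-free membrane protein extracted from CHO cells expressing human NET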
# human Norepinephrine Transporter (NET), SLC6A2 (gene 6530), sequence (P23975 whole entry, looked up): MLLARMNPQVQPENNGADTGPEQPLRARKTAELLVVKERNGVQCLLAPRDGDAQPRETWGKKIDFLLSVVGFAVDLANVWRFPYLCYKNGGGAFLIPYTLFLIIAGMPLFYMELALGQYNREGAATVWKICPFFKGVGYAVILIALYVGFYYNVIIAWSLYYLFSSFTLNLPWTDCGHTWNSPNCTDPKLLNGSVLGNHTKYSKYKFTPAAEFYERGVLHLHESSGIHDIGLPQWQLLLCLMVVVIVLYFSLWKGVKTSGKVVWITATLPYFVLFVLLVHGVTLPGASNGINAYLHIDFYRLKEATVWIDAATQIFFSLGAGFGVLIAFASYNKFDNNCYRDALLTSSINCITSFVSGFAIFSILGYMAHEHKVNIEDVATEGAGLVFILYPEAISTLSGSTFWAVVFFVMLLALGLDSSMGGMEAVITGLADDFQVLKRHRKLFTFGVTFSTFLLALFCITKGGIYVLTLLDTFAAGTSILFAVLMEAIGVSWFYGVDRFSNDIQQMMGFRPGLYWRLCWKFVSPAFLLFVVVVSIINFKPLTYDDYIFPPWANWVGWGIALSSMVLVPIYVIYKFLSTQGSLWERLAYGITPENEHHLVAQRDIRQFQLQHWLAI
# In short: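 Radioligand binding to human NET in cell-free CHO-derived protein preparations, read by filter-based scintillation counting 1 hour after dosing. Loss of signal versus DMSO baseline indicated displacement; primary screening in duplicate at 25 uM, actives then titrated.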
# [20] = biological target: rat Serotonin Transporter (SERT), Slc6a4 (gene 25553) (UniProt P31652); assay: NVS_TR_rSERT: NovaScreen (NVS) Transporter Assay for rat Serotonin Transporter (SERT) (AID 2283375)
# rat Serotonin Transporter (SERT), Slc6a4 (gene 25553), sequence (P31652 whole entry, looked up): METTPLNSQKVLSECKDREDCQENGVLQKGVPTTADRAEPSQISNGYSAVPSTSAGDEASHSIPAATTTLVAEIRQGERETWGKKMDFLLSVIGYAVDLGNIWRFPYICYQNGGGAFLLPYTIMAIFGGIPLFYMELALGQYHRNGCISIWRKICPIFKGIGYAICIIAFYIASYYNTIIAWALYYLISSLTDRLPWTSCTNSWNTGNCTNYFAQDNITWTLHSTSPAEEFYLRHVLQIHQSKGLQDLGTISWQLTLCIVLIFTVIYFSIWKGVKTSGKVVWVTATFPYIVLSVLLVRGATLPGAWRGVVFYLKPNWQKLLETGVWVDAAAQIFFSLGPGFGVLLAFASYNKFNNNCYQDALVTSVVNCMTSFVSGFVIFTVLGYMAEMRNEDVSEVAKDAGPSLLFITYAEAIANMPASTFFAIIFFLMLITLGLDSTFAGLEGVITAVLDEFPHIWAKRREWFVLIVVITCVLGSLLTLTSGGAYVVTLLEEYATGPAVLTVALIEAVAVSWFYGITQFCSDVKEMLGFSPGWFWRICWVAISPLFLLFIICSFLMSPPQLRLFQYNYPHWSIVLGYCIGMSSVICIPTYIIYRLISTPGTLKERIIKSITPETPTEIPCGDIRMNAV
# In short: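 Rat forebrain membranes; radioligand displacement at SERT read by filter-based scintillation counting, 1 h after dosing. Screened in duplicate at 25 uM, actives then run in concentration series; loss of signal versus DMSO baseline.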
compound,measurement,setting,value
O=C(CCl)Nc1ccccc1,outcome,[1],inactive
same,outcome,[2],inactive
same,outcome,[3],inactive
same,AC50,[4],84.8 µM (active)
same,outcome,[5],inactive
same,outcome,[6],inactive
same,outcome,[7],inactive
same,outcome,[8],inactive
O=C(CBr)c1ccc(O)cc1,outcome,[1],inactive
same,outcome,[3],inactive
same,outcome,[6],inactive
same,outcome,[9],inactive
same,outcome,[10],inactive
same,outcome,[11],inactive
same,outcome,[7],inactive
same,outcome,[8],inactive
CCOP(=S)(OCC)O/N=C(\C#N)c1ccccc1,outcome,[1],inactive
same,AC50,[3],50 µM (active)
same,AC50,[6],32.5 µM (active)
same,outcome,[9],inactive
same,outcome,[10],inactive
same,outcome,[11],inactive
same,outcome,[7],inactive
same,outcome,[8],inactive
same,AC50,[12],82.5 µM (active)
same,outcome,[13],inactive
CCOP(=O)(OCC)OC(=CCl)c1ccc(Cl)cc1Cl,AC50,[14],10.9 µM (active)
same,AC50,[15],25 µM (active)
same,AC50,[16],25 µM (active)
same,AC50,[17],10.9 µM (active)
same,AC50,[12],5.43 µM (active)
same,outcome,[13],inactive
Nc1c(Oc2ccccc2)cc(O)c2c1C(=O)c1ccccc1C2=O,outcome,[18],inactive
N#CCC#N,outcome,[1],inactive
same,outcome,[3],inactive
same,outcome,[4],inactive
same,outcome,[5],inactive
same,outcome,[7],inactive
same,outcome,[8],inactive
Nc1ncn[nH]1,outcome,[1],inactive
same,outcome,[3],inactive
same,outcome,[6],inactive
same,outcome,[11],inactive
same,outcome,[7],inactive
same,outcome,[8],inactive
O=[N+]([O-])c1ccc(Cl)c([N+](=O)[O-])c1,AC50,[18],3.07 µM (active)
same,outcome,[2],inactive
same,AC50,[4],8.64 µM (active)
same,outcome,[7],inactive
same,outcome,[8],inactive
COc1nn(C(=O)NS(=O)(=O)c2ccccc2OC(F)(F)F)c(=O)n1C,AC50,[1],23.4 µM (active)
same,outcome,[3],inactive
same,outcome,[9],inactive
same,outcome,[10],inactive
same,outcome,[11],inactive
same,outcome,[7],inactive
same,outcome,[8],inactive
Cc1cc(C(C)(C)c2ccc(O)c(C)c2)ccc1O,outcome,[18],inactive
same,AC50,[15],6.35 µM (active)
same,AC50,[16],1.62 µM (active)
same,AC50,[19],8.57 µM (active)
same,AC50,[12],5 µM (active)
same,outcome,[13],inactive
CCCCCCCCCCBr,AC50,[14],0.87 µM (active)
Cc1ccc(CCl)cc1,AC50,[20],16.6 µM (active)
CC(=Cc1ccccc1)[N+](=O)[O-],outcome,[2],inactive
same,outcome,[3],inactive
same,AC50,[4],16.6 µM (active)
same,AC50,[5],19.8 µM (active)
same,outcome,[8],inactive
O=C(N[C@H]1CN2CCC1CC2)c1ccc2c(c1)OCCO2,outcome,[17],inactive
same,outcome,[3],inactive
same,outcome,[10],inactive
same,outcome,[11],inactive
same,outcome,[7],inactive
same,outcome,[8],inactive
N#Cc1cccnc1,outcome,[17],inactive
same,outcome,[3],inactive
same,outcome,[4],inactive
same,outcome,[5],inactive
same,outcome,[9],inactive
same,outcome,[10],inactive
same,outcome,[11],inactive
same,outcome,[7],inactive
same,outcome,[8],inactive
CCC[CH2][Sn]([CH2]CCC)([CH2]CCC)[CH2]CCC,outcome,[2],inactive
same,outcome,[3],inactive
same,AC50,[9],11.8 µM (active)
same,outcome,[7],inactive
same,outcome,[8],inactive
CC(C)(C)c1ccccc1O,outcome,[15],inactive
same,outcome,[16],inactive
same,outcome,[3],inactive
same,outcome,[10],inactive
same,outcome,[11],inactive
same,outcome,[7],inactive
same,outcome,[8],inactive
same,outcome,[12],inactive
same,outcome,[13],inactive
Nc1nc(N)nc(Cl)n1,outcome,[20],inactive
N#Cc1ccccc1N,AC50,[20],17.6 µM (active)
same,outcome,[19],inactive
CC1CC(=O)O1 (stereo unspecified),outcome,[17],inactive
O=[N+]([O-])c1ccccc1O,outcome,[2],inactive
same,outcome,[3],inactive
same,outcome,[11],inactive
same,outcome,[7],inactive
same,outcome,[8],inactive
N#CCCC(Br)(C#N)CBr (stereo unspecified),AC50,[15],7.56 µM (active)
same,outcome,[19],inactive
same,AC50,[3],11.9 µM (active)
same,outcome,[4],inactive
same,outcome,[5],inactive
same,outcome,[11],inactive
same,outcome,[7],inactive
same,outcome,[8],inactive
